PubChem BioAssay (NCI)
Compounds without any hit were thinned out: in the full panel of roughly 83,000, 20% have a hit.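 Cells were grown in 96-well plates and exposed to the test compound at a single concentration for 48 hours; results are reported as percent growth, with values below 10 considered active.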 Unmarked numbers belong to inactive results. Calls of active or inactive are those of the source.

system: SK-MEL-5 melanoma; assay: NCI-60 one-dose screen, 48 h (100 = growth as untreated, 0 = no growth, -100 = all killed); details: 10 µM unless noted

Row | SMILES | growth
1 | S=c1sc2c(Cl)nc(-c3cccnc3)nc2n1-c1ccccc1 | 76.3%
2 | C=C(C)[C@@H]1CC[C@]2(CO)CC[C@]3(C)[C@H](CC[C@@H]4[C@@]5(C)CC[C@H](NCO)C(C)(C)[C@@H]5CC[C@]43C)[C@@H]12 | -90.1% (active)
3 | CN(C)Cc1ccc(O)c(C(=O)O)c1 | 108%
4 | CCCn1cc2c(=O)nc3sc(Cc4ccccc4)c(C)n3c2n1 | 107%
5 | CN(/C(N)=N/N=C/c1c2ccccc2cc2ccccc12)C1CCCCC1 | 12.1%
6 | CC(=O)n1nc(C(=O)OC(C)(C)c2ccccc2)c2ccccc21 | 96.9%
7 | CS(=O)(=O)c1ccc(-c2cnn3ccc(-c4cccc(S(=O)(=O)C5CC5)c4)nc23)cc1 | 63.2%
8 | COc1ccc(/C=C(\C#N)n2nnc3ccc(Cl)cc32)cc1 | 81.7%
9 | Oc1c(Br)cc(Br)c2ccc(Cn3cc(-c4ccc(C(F)(F)F)cc4)nn3)nc12 | 98.2%
10 | Cc1sc2nc(NCCc3c[nH]c4ccc(Cl)cc34)[nH]c(=O)c2c1C | 50.4%
11 | CCN1C(=S)N(c2ccccc2)C2NC(=S)N(/N=C/C=C/c3ccccc3OC)C21 (centres undefined) | 14.1%
12 | CCN(C)S(=O)(=O)Nc1cccc(Nc2ncnc3cc(NC(=O)CCl)ccc23)c1Cl | -83.6% (active)
13 | Cn1c(I)c(C#CCO[Si](C)(C)C(C)(C)C)c(=O)[nH]c1=O | 103%
14 | Nc1[nH]n2cc(-c3ccccc3)nc2c1N=Nc1ccc(S(N)(=O)=O)cc1 | 26.8%
